# ALDH1A1 block – qHTS Assay for Inhibitors of Aldehyde Dehydrogenase 1 (ALDH1A1); Aldehyde dehydrogenase 1A1 (Homo sapiens), P00352; Purified ALDH1A1, NADH fluorescence, propionaldehyde substrate; Potency, µM (top dose mostly 75.3 µM), for the others: at the highest dose activity, negative = inhibition, most hits filed as inhibitors; 220,000 tested, 7.3% active; AID 1030, 2008; active means well fitted inhibition curve with a large enough effect, not every such curve was filed as active; inconclusive means small, poorly fitted or top-dose-only effect, or another doubt; inactive means no such curve, though single readings can be large or run the other way;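 further: plate controls were no enzyme wells and a reference inhibitor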
# PLK1 PBD block – qHTS for Inhibitors of PLK1-PDB (polo-like kinase 1 - polo-box domain): Primary Screen. Plk1 PBD binding of FITC phosphopeptide, fluorescence polarization. Potency, µM, for the others: max response, negative = inhibition, actives largely listed as inhibitors. 360,000 tested, 2.8% active. AID 720504, 2013; further: series mostly up to about 57 µM; nearly all actives have a fitted effect of over 65% in size
# RORgamma inh – qHTS for inhibitors of ROR gamma transcriptional activity. Potency, µM (series often up to 53.6 µM), inactives show top-dose activity change, negative = inhibition, hits mostly inhibitors. 310,000 tested, 5.4% active. Nuclear receptor ROR-gamma (Mus musculus), P51450. Drosophila S2 Gal4-RORgamma UAS-luciferase reporter, 20 h. AID 2551, 2010; further: nearly all actives have a fitted effect of over 60% in size
# Target sequence (P51450 whole entry, looked up, the tested form may be a part): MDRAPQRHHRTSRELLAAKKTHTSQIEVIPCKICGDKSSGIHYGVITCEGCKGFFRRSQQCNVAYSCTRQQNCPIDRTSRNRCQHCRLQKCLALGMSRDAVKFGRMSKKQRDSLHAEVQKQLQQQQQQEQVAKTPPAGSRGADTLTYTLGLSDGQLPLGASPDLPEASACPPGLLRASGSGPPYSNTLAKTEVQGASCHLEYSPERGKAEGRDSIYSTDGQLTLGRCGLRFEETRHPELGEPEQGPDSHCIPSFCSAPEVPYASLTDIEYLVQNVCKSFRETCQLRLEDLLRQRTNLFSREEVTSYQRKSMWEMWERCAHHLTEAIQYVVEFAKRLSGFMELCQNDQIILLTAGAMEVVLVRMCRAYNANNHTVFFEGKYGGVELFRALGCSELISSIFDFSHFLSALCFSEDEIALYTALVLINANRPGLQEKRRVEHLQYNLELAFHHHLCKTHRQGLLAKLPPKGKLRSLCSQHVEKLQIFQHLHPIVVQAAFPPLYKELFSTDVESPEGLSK
#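 Luminescence from a UAS-regulated Photinus luciferase reporter in stably transfected Drosophila Schneider cells is measured; decreased signal marks ROR gamma inhibition. Fusion expression is induced by 700 uM copper sulfate for 20 hr.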
# Sfp inh – qHTS Assay for Inhibitors of Bacillus subtilis Sfp phosphopantetheinyl transferase (PPTase); AID 1490, 2009; 310,000 tested, 3.5% active; Potency, µM, inactives show largest response in the series, negative = inhibition, usual class: inhibitors; Biochemical Sfp PPTase activity, qHTS;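 further: the enzyme is Sfp with the accession as filed and its product quenches rhodamine fluorescence; 0% = enzyme reaction without inhibitor and -100% = no enzyme wells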
#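 Compounds were incubated with enzyme (final 15 nM) for 15 min at room temperature before substrate addition started the reaction. Fluorescence at 525 nm excitation, 598 nm emission was recorded immediately and after 30 minutes.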
# Gal4-VP16 FLuc – VP16 counterscreen qHTS for inhibitors of ROR gamma transcriptional activity | Drosophila S2 Gal4-VP16 UAS-luciferase, luminescence, 20 h | Potency, µM (titrated, usually from 53.6 µM), for inactives: at the highest dose activity, negative = inhibition, usual class: inhibitors | 310,000 tested, 3.5% active;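 further: Gal4-VP16 expression switched on by copper sulfate through the metallothionein promoter; nearly all actives have a fitted effect of over 50% in size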
# Starred values were filed as active, the others as inactive; ? = inconclusive; nt = no result given; ! = a repeat was not active; [ ] = remark or other dose. This is a sample that favours compounds with a hit; in the whole collection about 12% have one here. Unless noted, the call rests on the fitted dose curve; in most records, active means well fitted curve in the direction sought with a large enough effect; inconclusive means small, poorly fitted or top-dose-only effect, or another doubt; inactive means no such curve, though single readings can be large; an effect the other way counts as inactive or inconclusive. Unless noted, on the % scale 0 is the no-effect control and ±100 the full control effect; potency means the concentration at half of the fitted maximal effect.
SMILES,ALDH1A1 block,PLK1 PBD block,RORgamma inh,Sfp inh,Gal4-VP16 FLuc
CCC(C(=O)NC(C)(C)C)n1c(-c2ccc3c(c2)OCO3)nc2ccccc21 (stereo not drawn),nt,0%,nt,nt,nt
CC(C)c1ccc(-c2noc(C3CCCN(C(=O)c4ccc(F)cc4F)C3)n2)cc1 (stereo not drawn),?,-12%,?,12%,8.9µM*
O=C(Nc1cc(C(F)(F)F)ccc1N1CCOCC1)c1ccco1,8%,-10%,43%,3%,1%
C=C(C)Cn1c(=S)[nH]c2ccccc2c1=O,-5%,-3%,4µM*,1%,11µM*
O=C(CSc1nc(-c2ccco2)cc(C(F)(F)F)n1)N1CCN(c2ccc(Cl)cc2)CC1,-10%,0%,?,-6%,-7%
COc1ccc(CNC(=O)c2cc(-c3ccco3)on2)cc1,3.5µM*,-3%,19%,4%,6%
Cn1c(=S)ccc2ccccc21,25µM*,27µM*,-34%,45µM*,7%
O=C(CSc1nc2ccccc2[nH]1)Nc1ccc(F)cc1,11%,-3%,12%,0%,-1%
O=C(CS(=O)(=O)c1ccccc1)c1cc2cc(F)ccc2oc1=O,nt,15µM*,0%,0%,?
C/C(=N\NC(=S)Nc1c(C)cccc1C)c1ccc(O)cc1,nt,-9%,8.9µM*,-23%,?
CCOC(=O)N/N=C1/C[C@@H](O)[C@@H](O)[C@@H]2[C@@H]3C(=O)N(C[C@@H]4CCCO4)C(=O)[C@H]3CC[C@@H]12,18%[13.5 µM],nt,23%[10 µM],18%,-6%[10 µM]
CC(=O)c1cccc(NC(=O)C2(C)Cc3c(-c4cccc(C(F)(F)F)c4)ccnc3O2)c1 (stereo not drawn),nt,1%,nt,nt,nt
CCCc1[nH]nc2c1C(c1ccc(OC)c(CSC3=NCCS3)c1)C(C#N)=C(N)O2 (stereo not drawn),?,?,-106%,79µM*,?
Cc1cc(C(=O)OCC(N)=O)c(C)n1-c1ccccc1,1%,24µM*,25%,-13%,-14%
CCCCC(=O)Nc1ccc2c3c(cccc13)C(=O)N2CC,7.1µM*,-1%,-29%,6%,3%
CC(C)OC(=O)[C@H]1O[C@H](CCCCOCc2ccccc2)[C@@H](C)[C@H]2O[C@H]21,1%,nt,-3%,-14%,4%
Cc1cccc(CNc2ncnc3ccc(-c4ccc(C(=O)N(C)C)cc4)cc23)c1,?,nt,-13%,4%,?
COc1cc(NC(=S)Nc2ccc3c(c2)OCCO3)cc(OC)c1OC,nt,-7%,-22%,0%,24%
CC(C)C[C@H](NC(=O)[C@H](Cc1c[nH]c2ccccc12)NC(=O)[C@H](CCCCN)NC(=O)CNC(=O)[C@H](CC(C)C)NC(=O)[C@H](CO)NC(=O)[C@@H](N)Cc1cnc[nH]1)C(=O)NCC(=O)N[C@@H](Cc1cnc[nH]1)C(=O)N1CCC[C@H]1C(=O)N[C@@H](CC(=O)O)C(=O)N[C@@H](CCCCN)C(=O)N[C@@H](Cc1ccccc1)C(=O)O,nt,nt,4%,-11%,1%
C=C[C@]1(C)C=C2CC[C@H]3[C@@](C)(CCC[C@@]3(C)C(=O)O)[C@@H]2CC1,nt,30µM*,nt,nt,nt
NNC(=O)c1[nH]c2ccc(Cl)cc2c1-c1ccccc1,1.1µM*,-13%,?,-10%,-10%
C=CCOc1ccc(CN(C)CC(O)COc2cccc3ccccc23)cc1 (stereo not drawn),nt,-9%,-8%,-12%,3%
CN(C)C(=S)SCC(=O)NC(=O)NC(C)(C)C,-1%,-13%,17%,13%,-3%
CC1(C(=O)NCc2ccccc2)CCC(=O)N1C1CCN(Cc2ccccc2)CC1 (stereo not drawn),nt,-5%,nt,nt,nt
COc1ccc(CNC(=O)c2cn(Cc3ccccc3F)c(=O)s2)cc1,nt,-3%,nt,nt,nt
CCCCn1c(-c2ccco2)nc2oc3ccccc3c(=O)c2c1=O,?,-7%,1%,-8%,-4%
CCC1=C(OC(=O)N(CC)CC)N2C(=O)OC(=NCCOC)[C@]2(C)[C@H]2C1=CC[C@H]1C(=O)N(CC(=O)OC)C(=O)[C@H]12,28µM*,nt,-1%,5%,0%
CCc1nc(C)cn1S(=O)(=O)c1cc(C)c(OC)c(C)c1C,25µM*,-1%,5%,5%,?
Cc1cccc(C(=O)NC(=S)N2CCN(C(=S)NC(=O)c3cccc(C)c3)CC2)c1,-3%,-15%,0.79µM*,30%,0.79µM*
COc1ccc(N(C)S(=O)(=O)c2cccc(C(=O)Nc3nc4ccccc4[nH]3)c2)cc1,10%,3%,4µM*,19%,11µM*

# Source: PubChem (National Center for Advancing Translational Sciences (NCATS))
